Source: PubChem BioAssay
Methyltransferases: Primary Screen for Target Class Profiling of Small Molecule Inhibitors of Methyltransferases; purified enzyme, MTase-Glo SAH luminescence; stronger effect = lower value; calls only at 40 µM; 25,000 tested, 3.9% active; call rule not given here
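Each enzyme was reacted with SAM and its substrate, with compounds tested once at 40 uM; SAH formed was read by MTase-Glo luminescence.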
MTase-Glo counter: Counterscreen for Target Class Profiling of Small Molecule Inhibitors of Methyltransferases. shares compounds with Methyltransferases. MTase-Glo coupled enzymes, SAH conversion luminescence, no MTase. Potency, µM (top dose mostly 57.3 µM), actives largely listed as inhibitors. 180 tested, 6% active; active = well fitted inhibition curve with a large enough effect
Of the large screens only hits and unclear results are named; the others gave an inactive call (follow-up assays come after a bar, where shown). This is one part of a sample in which hits are shown more often than they occur.

O=C(C1CCCC1)N1CC2(CCN(Cc3cccnc3)CC2)Cc2ccccc21	none
CC1CCC/C=C/C(=O)c2c(O)cc(O)cc2CC(=O)O1 (centres undefined)	none
COc1cc(C(C)=O)ccc1O[C@@H]1O[C@H](CO)[C@@H](O)[C@H](O)[C@H]1O	none
Cc1cc(C)cc(NS(=O)(=O)c2cc3c(cc2C)n(C)c(=O)n3C)c1	none
COc1ccc2cc3n(c2c1)CC(C)(C(=O)NC1CCCCC1)N(c1ccccc1OC)C3=O (centres undefined)	none
CCCn1c(=O)c2ccc(Cl)cc2n2c(=O)n(CC(=O)Nc3cc(OC)cc(OC)c3)nc12	none
COc1ccccc1-c1cccc(CN2CCC(NC(C)=O)CC2)c1	none
Cc1ccc(CNC(=O)C2(C)Cn3cnc(C(=O)Nc4ccc(Cl)cc4F)c3C(=O)N2C2CC2)cc1 (centres undefined)	none
CC1(C(=O)NC2CCCC2)Cn2c(cc3ccccc32)C(=O)N1Cc1cccnc1 (centres undefined)	none
CN1C(=O)c2cc(C(=O)NCCCc3ccccc3)nn2CC1(C)C(=O)NC1CCCC1 (centres undefined)	none
COc1ccc(-c2[nH]nc3ncc(C(=O)N4CCC(c5ccccc5)CC4)nc23)c(C)c1	Methyltransferases active | MTase-Glo counter inactive
O=C(NC1CCN(Cc2ccccc2)CC1)C1CCCN(c2cnc3nccnc3c2)C1 (centres undefined)	none
Cc1ccc(-c2ccc(N)nc2)c2cccnc12	Methyltransferases active | MTase-Glo counter inactive
COCc1cc(NCCCNc2cccnc2)ncn1	Methyltransferases active | MTase-Glo counter inactive
CCC(C)NC(=O)c1ccc2c(=O)n(CC(C)C)c3nnc(SCC(=O)NC(C)(C)C)n3c2c1 (centres undefined)	none
COc1ccc(/C=C/C(=O)O[C@@H]2[C@@H](O)[C@@H](O)[C@H](O[C@H]3[C@@H]4C=CO[C@@H](O[C@@H]5O[C@H](CO)[C@@H](O)[C@H](O)[C@H]5O)[C@@H]4[C@@]4(CO)O[C@@H]34)O[C@H]2C)cc1	none
CCc1cc2c(cc3n2CC(C)(C(=O)NC2CCC(C)CC2)N(Cc2ccc(Cl)cc2)C3=O)s1 (centres undefined)	none
O=C(CNC(=O)c1cccc(C(F)(F)F)c1)N[C@@H]1CCN(Cc2ccc(Cl)cc2)C1	none
Cc1ccc(C(=O)Cn2nc3n(C(C)C)c(=O)c4ccc(C(=O)NCC(C)C)cc4n3c2=O)cc1	none
Cn1ccc2c(C(=O)NCCc3cnc[nH]3)nc(-c3ccc(N4CCOCC4)cc3)cc21	Methyltransferases active | MTase-Glo counter inactive
CC1=CC(=O)C2C(C)(C)CCC[C@]2(C)[C@H]1CC[C@H](C)CC(=O)O (some centres undefined)	none
CCOC(=O)c1cc2n(n1)CC(C)(C(=O)NC1CCCCCC1)N(c1cc(C)ccc1C)C2=O (centres undefined)	none
COc1cccc(CCC(=O)N2CCC3(CC2)N=C(c2ccccc2)NO3)c1	none
CC1CCCCC1NC(=O)C1(C)Cn2c(nc3ccccc32)C(=O)N1CCCc1ccccc1 (centres undefined)	none
CC(=O)NC1CCN(C(=O)c2coc(COc3cccc(C(F)(F)F)c3)n2)C1 (centres undefined)	none
CCCn1c(=O)c2ccccc2n2c(=O)n(Cc3cc(C)ccc3C)nc12	none
O=C(c1ccc(Cl)cc1)N1CC2(CCN(CC3CC3)CC2)Cc2ccccc21	Methyltransferases active | MTase-Glo counter inactive
CCCn1nc(CNC(=O)Cc2ccc(F)cc2)c2ccccc21	none
COc1ccc(NC(=O)C(C)(C)Oc2nn(CC3CC3)c3ccc(CN4CCCC4)cc23)cc1	Methyltransferases active | MTase-Glo counter inactive
COc1ccc(-c2cc(C(=O)NCc3cccnc3)c3c(c2)N(C)CCO3)cc1OC	Methyltransferases active | MTase-Glo counter inactive
C=CCNC(=O)CCCc1nnc2n3nc(-c4ccccc4)nc3c3ccccc3n12	none
COCCCNC(=O)CCc1nnc2n(Cc3ccccc3)c(=O)c3ccccc3n12	none
Cc1cc(-c2cc3c(cn2)N(C)CCN(C)C3)ccn1	Methyltransferases active | MTase-Glo counter inactive
COc1cccc(-c2ccccc2NC(=O)C2CCN(CC=C(C)C)CC2)c1	Methyltransferases active | MTase-Glo counter inactive
CCOc1ccccc1C(=O)N1CCC(c2n[nH]c(=O)n2Cc2ccc(OC)cc2)CC1	none
Cc1ccc(Cl)cc1N1C(=O)c2cc3occc3n2CC1(C)C(=O)NC1CCCCCCC1 (centres undefined)	none
CC1(C(=O)NC2CCCCC2)Cc2ccccc2C(=O)N1CCN1CCOCC1 (centres undefined)	none
CC(C)CCNC(=O)C1(C)Cn2c(ccc2-c2ccco2)C(=O)N1Cc1ccc(Cl)cc1 (centres undefined)	none
CCOC(=O)c1cc2n(n1)CC(C)(C(=O)NCc1ccc(F)cc1)N(Cc1cccc(OC)c1OC)C2=O (centres undefined)	none
CCCC1c2ccc(C)n2CCN1C(=O)Nc1cc(Cl)ccc1OC (centres undefined)	none
CC1(C)CC[C@]2(C(=O)O[C@@H]3O[C@H](CO)[C@@H](O)[C@H](O)[C@H]3O)CC[C@]3(C)C(=CCC4[C@@]5(C)CC[C@H](O[C@@H]6O[C@H](C(=O)O)[C@@H](O)[C@H](O)[C@H]6O)C(C)(C)C5CC[C@]43C)C2C1 (some centres undefined)	none
COc1ccc(OC)c(CCNC(=O)CCc2nnc3n(CCC(C)C)c(=O)c4ccccc4n23)c1	none
CC1CCCCC1NC(=O)C1(C)Cn2c(cc3sccc32)C(=O)N1Cc1ccccc1Cl (centres undefined)	none
